Shown are actives, neighbours in structure and some others; about 6.5% of the full set was active somewhere.
Marburg entry inh – Marburg virus entry inhibition; Marburg virus pseudotyped entry inhibition, cell reporter; Potency, µM (series often up to 37.8 µM), without a hit: at the highest dose activity change, negative = inhibition, most hits filed as inhibitors; 300,000 tested, 1.8% active; AID 540276; calls by dose curve; tested in HEK293 cells; also: potency is read from the fitted curve at half-maximal effect
Lassa entry inh – blocks Lassa virus binding to or entry into cells; Potency, µM (titrated, usually from 37.9 µM), without a hit: at the highest dose activity change, negative = inhibition, hits mostly inhibitors; AID 540256; 300,000 tested, 1.2% active; Lassa virus pseudotype entry inhibition, cell reporter; calls by dose curve; tested in HEK293 cells; also: potency is read from the fitted curve at half-maximal effect; nearly all actives have a fitted effect of over 50% in size
Vaccinia Venus – inhibitors of vaccinia virus (Venus reporter) | Potency, µM (top dose mostly 36.5 µM), inactives show top-dose activity change, negative = inhibition, usual class: inhibitors | 330,000 tested, 0.46% active | Vaccinia virus Venus reporter expression, fluorescence | AID 720580; calls by dose curve; tested in A549 cells; also: potency is read from the fitted curve at half-maximal effect; nearly all actives have a fitted effect of over 30% in size
VACV mCherry inh – inhibitors of vaccinia virus infection (mCherry reporter signal). Vaccinia virus mCherry reporter infection, fluorescence. Potency, µM (series often up to 36.5 µM), without a hit: top-dose activity change, negative = inhibition, most hits filed as inhibitors. 310,000 tested, 0.63% active. AID 720579; calls by dose curve; tested in A549 cells; also: potency is read from the fitted curve at half-maximal effect; nearly all actives have a fitted effect of over 35% in size
FMDV inh – blocks foot and mouth disease virus | AID 1159524 | FMDV antiviral cell-based qHTS | 410,000 tested, 1.2% active | Potency, µM (series often up to 57.9 µM), for the others: at the top dose activity change, negative = inhibition, usual class: inhibitors; calls by dose curve; tested in HEK293T cells; also: read-out not given here; potency is read from the fitted curve at half-maximal effect; nearly all actives have a fitted effect of over 45% in size
HCMV inh – human cytomegalovirus inhibition. HFF cells, HCMV-luciferase reporter, 72 h; active compounds read low. activity change, negative = inhibition, % at 57.5 µM. 410,000 tested, 4.5% active. AID 1259415; in the data active = activity change below about -60%; inconclusive = no clear call, values can overlap the other calls; inactive = above about -39%
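After 16 h attachment at 37C, HFF cells received test compound and HCMV-luciferase (1 PFU/cell); reporter luminescence read 72 h later, data normalized against buffer-only and known inhibitor Salinomycin.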
An asterisk follows results filed as active; i = inactive; ? = inconclusive; / = no result given; [ ] = dose if it differs, or a comment. % is scaled to controls: 0 for no effect and ±100 for the full control effect.

SMILES	Marburg entry inh	Lassa entry inh	Vaccinia Venus	VACV mCherry inh	FMDV inh	HCMV inh
Cc1ccc(NC(=O)C2=C(c3ccccc3)S(=O)(=O)CCS2(=O)=O)cc1	?	?	?	?	25µM*	-99*
CCOC(=O)c1cc(-c2ccccc2)n(CCC(=O)NCCc2ccccc2)c1C	/	11µM*	0%	-16%	-10%	-35
COc1cc(CN2CCN(c3cc(C)ccc3C)CC2)ccc1O	-1%	/	/	/	-29%	-73*
COc1ccc(OCCCC(=O)OC(C)C(=O)Nc2ccc(C)cc2)cc1 (centres undefined)	10%	1%	-8%	i	-8%	-19
CC(=O)Nc1ccc(S(=O)(=O)N2CCN(S(=O)(=O)c3ccccc3)CC2)cc1	/	/	/	/	-9%	68
COC(=O)[C@]12CCCCC=C1N(Cc1cccc3ccccc13)C(=O)[C@H](CC(=O)NCCC(C)C)C2	/	/	-10%	1%	-26%	-61*
Cc1cccc2nc(-c3cccnc3)c(Nc3ccccc3)n12	?	?	-12%	?	32µM*	-74*
Cc1nc(N/N=C/c2cccc([N+](=O)[O-])c2)cc(N2CCCCC2)n1	/	/	-18%	-23%	0%	34
COc1ccc(NC(=O)c2cc(-c3cc(Cl)ccc3C)n[nH]2)cn1	/	/	-5%	i	-27%	-21
COc1cc(NC(=O)c2ccc(Cl)cc2Cl)ccc1-c1cc2ccccc2oc1=O	-29%	?	-19%	-10%	3%	-91*
Cc1ccccc1CN1N=C(/C=C/c2ccccc2)CCC1=O	7%[14.2 µM]	7.9µM*	-12%	-16%	?	2
c1ccc(COc2ncnc3c2ncn3CCCN2CCN(Cc3cccc4ccccc34)CC2)cc1	/	/	11µM*	10µM*	28µM*	-40
N=c1ccn2c(n1)OC1C(O)C(CO)OC12 (centres undefined)	/	/	?	28µM*	3%	-100*
c1ccc2sc(Sc3ncnc4sccc34)nc2c1	?	1%	-11%	-25%	1%	155
COc1ccc(-c2csc3ncnc(N4CCN(S(=O)(=O)c5ccc(Cl)s5)CC4)c23)cc1	?	?	-21%	?	-27%	-66*
CCCNc1nc2c(c(=O)n(C)c(=O)n2C)n1CCCc1ccccc1	/	/	/	/	?	-8
O=C(Nc1cc(S(=O)(=O)N2CCOCC2)ccc1N1CCOCC1)c1ccc([N+](=O)[O-])s1	/	/	/	/	-20%	?
CCOc1ccc(OCCC(=O)N(CCC2=CCCCC2)c2c(N)n(Cc3ccccc3)c(=O)[nH]c2=O)cc1	10%	?	-10%	i	-15%	-30
COc1ccc(NC(=O)CN2C(=O)C(c3ccccc3)=NC23CCC(C)CC3)cc1Cl (centres undefined)	20µM*	-22%[46.1 µM]	-19%	-16%	-19%	2
COc1cc(C)cc(C(=O)C=Cc2ccccc2)c1O	?	-28%[46.1 µM]	-5%	-6%	32µM*	37
Cc1ccccc1CN1CCN(c2ncc(C(=O)NCCN(C)C)s2)C1=O	/	/	/	/	/	-18
CC(C)(C)C(=O)Nc1cccc(-c2nc3ccccc3c(=O)o2)c1	-12%	?	-12%	-17%	/	11
Cc1ccc(S(=O)(=O)N2CCN(Cc3ccccc3)CC2)c(C)c1NS(C)(=O)=O	/	-36%[46.1 µM]	0%	-6%	-17%	2
COC(=O)[C@H]1[C@H](CO)[C@H]2Cn3c(ccc(Br)c3=O)[C@H]2N1C(=O)c1ccccn1	/	/	/	/	/	11
CCc1nnc(NC(=O)COc2ccc(N(C)S(=O)(=O)c3ccc(C)cc3)cc2)s1	/	/	/	/	-13%	-102*
SMILES	Marburg entry inh	Lassa entry inh	Vaccinia Venus	VACV mCherry inh	FMDV inh	HCMV inh
Cc1ccc(S(=O)(=O)/N=C(\CCl)N2CCOCC2)cc1	?	?	?	?	25µM*	22
CCOC(=O)C1=C(COC(=O)Cc2ccc(Cl)cc2)NC(=O)NC1C (centres undefined)	/	/	/	/	-20%	-73*
CC(=O)N1CCC[C@H]1C(=O)NCC1Cc2cc(-c3cnccn3)cc(Cl)c2O1 (some centres undefined)	/	/	2%	-10%	2%	/
Cc1ccc(C(=O)N2CCN(c3ccc(NC(=O)COc4ccccc4C)cc3)CC2)cc1	?	?	?	?	14µM*	?
CCC1CN(C(=O)N2CCC(C(=O)NCCc3ccc(OC)cc3OC)CC2)c2ccccc2O1 (centres undefined)	/	/	/	/	?	-21
S=c1[nH]cnc2scc(-c3ccc(Br)cc3)c12	?	-29%[46.1 µM]	-25%	-8%	-20%	-87*
O=C(NCC1CCC2(CCN(Cc3cc4ccccc4o3)CC2)O1)c1ccccc1 (centres undefined)	/	/	-1%	-5%	0%	/
COc1ccc(C(=O)N/N=C\C(C)=C\c2ccccc2)cc1OC	-6%	?	-28%	?	-13%	7
COCCNC(=S)NC1CC2CCCC(C1)N2Cc1cccs1 (centres undefined)	?	-16%	-22%	-23%	/	-6
COc1ccc(OC)c(CN2CCC3(CCC(CNC(=O)c4ccco4)O3)CC2)c1 (centres undefined)	/	/	-1%	-13%	-8%	/
Cc1ccc(NC(=O)CSc2nc3ccccc3c3nc(CCn4c(C)nc5ccccc54)nn23)cc1F	/	-12%[46.1 µM]	?	?	-27%	-11
C(=C\c1c[nH]c2ccccc12)/c1nccc2ccccc12	/	/	31%	-18%	/	/
CN1CCC2(CC1)N=C(c1ccc(F)cc1)C(=S)N2C(=O)c1ccc(C(C)(C)C)cc1	?	?	-23%	i	?	-2
O=C(NCC1=C(Cl)CCCC1)C1CNCCC1C(F)(F)F (centres undefined)	-19%	/	/	/	/	/
c1ccc(C[n+]2cccc(-c3ccccc3)c2)cc1	-4%	?	-25%	?	-28%	-72*
CN(C)c1ncnc2ccc(-c3cccnc3)cc12	/	/	/	/	-16%	/
CN(C)/C(CN1CCN(C=O)CC1)=C1\N=C(c2ccccc2)OC1=O	-17%	?	-16%	-10%	-6%	-61*
Cc1ccc(C(=O)N(CCCN(C)C)c2nc3ccc(Cl)cc3s2)cc1C	8.9µM*	?	-22%	25%	?	0
O=C(Nc1ccc2c(c1)OCCO2)c1coc2ccccc2c1=O	-5%	-6%	-25%	?	7.9µM*	-36
CCOc1cc(/C=C2\COc3ccccc3C2=O)ccc1OCC(=O)N(C)C	?	?	-27%	-4%	28µM*	47
O=C(CCCN1C(=O)c2cccc3cccc(c23)C1=O)NCc1ccco1	/	/	-3%	-26%	18%	-89*
COc1ccc(CNC(=O)COC(=O)CCOc2ccc(C)cc2)cc1OC	2%	9%	-11%	i	2%	-32
